In PubChem BioAssay (Tox21):
Active and inactive are the calls of the source. Calls come from the whole dose curve; as a rule, active = well fitted curve in the direction sought with a large enough effect in the repeat runs; inconclusive = weak or mixed curves; inactive = flat fitted curve, though single readings scatter.

assay: qHTS assay to test for compound auto fluorescence at 590 nm (red) in HEK293 cells (AID 720679); conditions: red autofluorescence 540/590 nm; series mostly up to 91.3 µM; fluorescence, % of fluorescent control: at the top concentration
Outline: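 Red channel, Ex/Em 540/590nm; signal expressed as equivalency to Rose Bengal sodium. HEK293, 2,000 cells/well, 10% dialyzed FBS; 23 nL compound pinned after 4-5 hr attachment; overnight 37C/5% CO2 before reading.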
% is set by controls: 0 for no effect and ±100 for the full control effect.

Row | Compound | fluorescence, % of fluorescent control | outcome
1 | NCCCN1CCN(CCCN)CC1 | 0.0861% (inactive) | –
2 | CCCOCCC | 0.0052% (inactive) | –
3 | CCCCNC(=S)NCCCC | 0.189% (inactive) | –
4 | OCCN(CCO)CCN(CCO)CCO | -0.236% (inactive) | –
5 | CC(C)C1=CC2=CC[C@@H]3[C@](C)(CCC[C@@]3(C)C(=O)O)[C@H]2CC1 | – | inactive
6 | COc1ccccc1N1CCN(CCCNc2cc(=O)n(C)c(=O)n2C)CC1 | – | inactive
7 | CCN1CC(CCN2CCOCC2)C(c2ccccc2)(c2ccccc2)C1=O (stereo not drawn) | -1.3% [at 46 µM] (inactive) | –
8 | C[C@@H]1CN(c2c(F)c(N)c3c(=O)c(C(=O)O)cn(C4CC4)c3c2F)C[C@H](C)N1 | 0.147% [at 46 µM] (inactive) | –
9 | CCOC(=O)c1ccccc1O | – | inactive
10 | CC(=O)N[C@@H](CC(C)C)C(=O)O | -0.514% [at 46 µM] (inactive) | –
11 | CC(C)CC(=O)OCc1ccccc1 | -0.866% (inactive) | –
12 | CC/C=C\CCOC(=O)CCCCC | 0.071% (inactive) | –
13 | Cc1ccc(C=O)s1 | -0.0555% (inactive) | –
14 | FC(F)(F)C(Cl)(Cl)Cl | 0.604% (inactive) | –
15 | CN(C)Cc1ccccc1 | – | inactive
16 | CC(C)c1ccccc1 | -0.262% [at 95.7 µM] (inactive) | –

Row | Compound | fluorescence, % of fluorescent control | outcome
17 | O=Cc1ccc(F)c(Br)c1 | -0.337% (inactive) | –
18 | CCOC(=O)C(Br)c1ccccc1 (stereo not drawn) | 0.127% (inactive) | –
19 | CCCC1CCC(=O)O1 (stereo not drawn) | -0.387% (inactive) | –
20 | CN1CCN(c2c(F)cc3c(=O)c(C(=O)O)cn4c3c2SCC4)CC1 | 0.028% [at 46 µM] (inactive) | –
21 | O=c1[nH]cnc2c1ncn2[C@@H]1O[C@H](CO)[C@@H](O)[C@H]1O | 0.0652% [at 46 µM] (inactive) | –
22 | CCOC(=O)[C@H](CCc1ccccc1)N[C@@H](C)C(=O)N1Cc2cc(OC)c(OC)cc2C[C@H]1C(=O)O | 0.0024% [at 46 µM] (inactive) | –
23 | CC(C)C(=O)OC/C=C/c1ccccc1 | -0.0142% (inactive) | –
24 | COc1nc(C)nc(NC(=O)NS(=O)(=O)c2ccccc2OCCCl)n1 | -0.227% (inactive) | –
25 | Cc1c(C(=O)NCCO)[n+](=O)c2ccccc2n1[O-] | -0.963% [at 46 µM] (inactive) | –
26 | CCCCc1ccc2nc(NC(=O)OC)[nH]c2c1 | 0.021% [at 18.6 µM] (inactive) | –
27 | NC(=O)Cc1cccc(C(=O)c2ccccc2)c1N | -0.792% [at 46 µM] (inactive) | –
28 | Nc1cccc(S(=O)(=O)O)c1 | 0.454% (inactive) | –
29 | COC(=O)c1ccc(OC)cc1 | 0.166% (inactive) | –
30 | C=Cc1ccccc1 | – | inactive
31 | Cc1cc(S(=O)(=O)O)c(N)cc1Cl | -0.0966% (inactive) | –
32 | O=C(O)c1cccc(Cl)c1Cl | -0.582% (inactive) | –

assay: qHTS assay to test for compound auto fluorescence at 535 nm (green) in HEK293 cells (AID 720680); conditions: green autofluorescence 485/535 nm; series mostly up to 91.3 µM; fluorescence, % of fluorescein: at the top concentration

Row | Compound | fluorescence, % of fluorescein | outcome
33 | NCCCN1CCN(CCCN)CC1 | 0.003% (inactive) | –
34 | CCCOCCC | -0.059% (inactive) | –
35 | CCCCNC(=S)NCCCC | 0.0449% (inactive) | –
36 | OCCN(CCO)CCN(CCO)CCO | -0.0898% (inactive) | –
37 | CC(C)C1=CC2=CC[C@@H]3[C@](C)(CCC[C@@]3(C)C(=O)O)[C@H]2CC1 | – | inactive
38 | NC/C=C/C(=O)O | 0.0321% [at 46 µM] (inactive) | –
39 | COc1ccccc1N1CCN(CCCNc2cc(=O)n(C)c(=O)n2C)CC1 | – | inactive
40 | CCN1CC(CCN2CCOCC2)C(c2ccccc2)(c2ccccc2)C1=O (stereo not drawn) | -0.0847% [at 46 µM] (inactive) | –
41 | C[C@@H]1CN(c2c(F)c(N)c3c(=O)c(C(=O)O)cn(C4CC4)c3c2F)C[C@H](C)N1 | -0.0955% [at 46 µM] (inactive) | –
42 | CCOC(=O)c1ccccc1O | – | inactive
43 | CC(=O)N[C@@H](CC(C)C)C(=O)O | -0.101% [at 46 µM] (inactive) | –
44 | CC(C)CC(=O)OCc1ccccc1 | 0.0257% (inactive) | –
45 | CC/C=C\CCOC(=O)CCCCC | 0.0269% (inactive) | –
46 | Cc1ccc(C=O)s1 | -0.0523% (inactive) | –
47 | FC(F)(F)C(Cl)(Cl)Cl | -0.0043% (inactive) | –
48 | CN(C)Cc1ccccc1 | – | inactive
49 | CC(C)c1ccccc1 | -0.0741% [at 95.7 µM] (inactive) | –
50 | O=Cc1ccc(F)c(Br)c1 | 0.0411% (inactive) | –

Row | Compound | fluorescence, % of fluorescein | outcome
51 | CCOC(=O)C(Br)c1ccccc1 (stereo not drawn) | 0.0261% (inactive) | –
52 | CCCC1CCC(=O)O1 (stereo not drawn) | 0.0219% (inactive) | –
53 | CN1CCN(c2c(F)cc3c(=O)c(C(=O)O)cn4c3c2SCC4)CC1 | -0.114% [at 46 µM] (inactive) | –
54 | O=c1[nH]cnc2c1ncn2[C@@H]1O[C@H](CO)[C@@H](O)[C@H]1O | -0.11% [at 46 µM] (inactive) | –
55 | CCOC(=O)[C@H](CCc1ccccc1)N[C@@H](C)C(=O)N1Cc2cc(OC)c(OC)cc2C[C@H]1C(=O)O | 0.0749% [at 46 µM] (inactive) | –
56 | CC(C)C(=O)OC/C=C/c1ccccc1 | -0.0693% (inactive) | –
57 | COc1nc(C)nc(NC(=O)NS(=O)(=O)c2ccccc2OCCCl)n1 | -0.131% (inactive) | –
58 | FC(F)(F)c1ccccc1 | -0.104% (inactive) | –
59 | Cc1c(C(=O)NCCO)[n+](=O)c2ccccc2n1[O-] | -0.0574% [at 46 µM] (inactive) | –
60 | CCCCc1ccc2nc(NC(=O)OC)[nH]c2c1 | -0.231% [at 18.6 µM] (inactive) | –
61 | NC(=O)Cc1cccc(C(=O)c2ccccc2)c1N | -0.105% [at 46 µM] (inactive) | –
62 | Nc1cccc(S(=O)(=O)O)c1 | 0.172% (inactive) | –
63 | COC(=O)c1ccc(OC)cc1 | 0.0444% (inactive) | –
64 | COc1cc(C)ccc1C(C)C | 0.0491% (inactive) | –
65 | C=Cc1ccccc1 | – | inactive
66 | Cc1cc(S(=O)(=O)O)c(N)cc1Cl | -0.187% (inactive) | –
67 | O=C(O)c1cccc(Cl)c1Cl | -0.0676% (inactive) | –

assay: qHTS assay to test for compound auto fluorescence at 460 nm (blue) in HEK293 cell free culture (AID 720681); conditions: cell-free medium, autofluorescence 405/460 nm (blue); series mostly up to 91.3 µM; fluorescence, % of fluorescent control: at the top concentration
Outline: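 Compounds were added to cell-free DMEM with 10% FBS and fluorescence read directly. The blue channel used 405 nm excitation and 460 nm emission, with triamterene as the reference fluorophore.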

Row | Compound | fluorescence, % of fluorescent control | outcome
68 | NCCCN1CCN(CCCN)CC1 | 0.0223% (inactive) | –
69 | CCCOCCC | -0.123% (inactive) | –
70 | CCCCNC(=S)NCCCC | -0.184% (inactive) | –
71 | OCCN(CCO)CCN(CCO)CCO | 0.029% (inactive) | –
72 | CC(C)C1=CC2=CC[C@@H]3[C@](C)(CCC[C@@]3(C)C(=O)O)[C@H]2CC1 | – | inactive
73 | NC/C=C/C(=O)O | 0.0444% [at 46 µM] (inactive) | –
74 | COc1ccccc1N1CCN(CCCNc2cc(=O)n(C)c(=O)n2C)CC1 | – | inactive
75 | C[C@@H]1CN(c2c(F)c(N)c3c(=O)c(C(=O)O)cn(C4CC4)c3c2F)C[C@H](C)N1 | 0.0294% [at 46 µM] (inactive) | –
76 | CCOC(=O)c1ccccc1O | – | inactive
77 | CC(=O)N[C@@H](CC(C)C)C(=O)O | -0.194% [at 46 µM] (inactive) | –
78 | CC(C)CC(=O)OCc1ccccc1 | 0.0045% (inactive) | –
79 | Cc1ccc(C=O)s1 | 0.145% (inactive) | –
80 | CN(C)Cc1ccccc1 | – | inactive
81 | CC(C)c1ccccc1 | -0.022% [at 95.7 µM] (inactive) | –
82 | O=Cc1ccc(F)c(Br)c1 | 0.0549% (inactive) | –
83 | CCOC(=O)C(Br)c1ccccc1 (stereo not drawn) | -0.151% (inactive) | –

Row | Compound | fluorescence, % of fluorescent control | outcome
84 | CCCC1CCC(=O)O1 (stereo not drawn) | -0.178% (inactive) | –
85 | CN1CCN(c2c(F)cc3c(=O)c(C(=O)O)cn4c3c2SCC4)CC1 | 0.462% [at 46 µM] (inactive) | –
86 | O=c1[nH]cnc2c1ncn2[C@@H]1O[C@H](CO)[C@@H](O)[C@H]1O | -0.0793% [at 46 µM] (inactive) | –
87 | CCOC(=O)[C@H](CCc1ccccc1)N[C@@H](C)C(=O)N1Cc2cc(OC)c(OC)cc2C[C@H]1C(=O)O | 0.0087% [at 46 µM] (inactive) | –
88 | CC(C)C(=O)OC/C=C/c1ccccc1 | -0.0504% (inactive) | –
89 | COc1nc(C)nc(NC(=O)NS(=O)(=O)c2ccccc2OCCCl)n1 | 0.0773% (inactive) | –
90 | FC(F)(F)c1ccccc1 | -0.132% (inactive) | –
91 | Cc1c(C(=O)NCCO)[n+](=O)c2ccccc2n1[O-] | 0.0303% [at 46 µM] (inactive) | –
92 | CCCCc1ccc2nc(NC(=O)OC)[nH]c2c1 | -0.0022% [at 18.6 µM] (inactive) | –
93 | NC(=O)Cc1cccc(C(=O)c2ccccc2)c1N | -0.0155% [at 46 µM] (inactive) | –
94 | Nc1cccc(S(=O)(=O)O)c1 | 0.413% (inactive) | –
95 | COC(=O)c1ccc(OC)cc1 | 0.0279% (inactive) | –
96 | COc1cc(C)ccc1C(C)C | 0.0155% (inactive) | –
97 | C=Cc1ccccc1 | – | inactive
98 | Cc1cc(S(=O)(=O)O)c(N)cc1Cl | 0.0408% (inactive) | –
